# Measurements taken from PubChem BioAssay (NCATS).
# “And” between values parts separate entries of the source, which are not always exact repeats. Equal values may be shown once. Records with an inconclusive call do not appear. Unmarked numbers belong to inactive results. The source made the active and inactive calls. The call rests on the fitted dose curve; in most records, active means well fitted curve in the direction sought with a large enough effect; inconclusive means small, poorly fitted or top-dose-only effect, or another doubt; inactive means no such curve, though single readings can be large; an effect the other way counts as inactive or inconclusive.
# Experiments:
# [1] = target: Cellular tumor antigen p53 (Homo sapiens) (UniProt P04637); experiment: Primary qHTS for small molecule compounds that upregulate eGFP-tagged delta133p53alpha (in N-terminal) cells. (AID 2060322); details: NCI-H358 eGFP-delta133p53alpha fluorescence, 24 h; activation: stronger effect = higher value; further: nearly all actives have a fitted effect of over 75% in size; further: potency means the concentration at half of the fitted maximal effect;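 on activation: cells pre-induced with doxycycline then dosed without doxycycline; series mostly up to about 56 µM; 0% = DMSO vehicle and 100% = reference activator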
# Sequence of Cellular tumor antigen p53 (Homo sapiens) (P04637 whole entry, looked up): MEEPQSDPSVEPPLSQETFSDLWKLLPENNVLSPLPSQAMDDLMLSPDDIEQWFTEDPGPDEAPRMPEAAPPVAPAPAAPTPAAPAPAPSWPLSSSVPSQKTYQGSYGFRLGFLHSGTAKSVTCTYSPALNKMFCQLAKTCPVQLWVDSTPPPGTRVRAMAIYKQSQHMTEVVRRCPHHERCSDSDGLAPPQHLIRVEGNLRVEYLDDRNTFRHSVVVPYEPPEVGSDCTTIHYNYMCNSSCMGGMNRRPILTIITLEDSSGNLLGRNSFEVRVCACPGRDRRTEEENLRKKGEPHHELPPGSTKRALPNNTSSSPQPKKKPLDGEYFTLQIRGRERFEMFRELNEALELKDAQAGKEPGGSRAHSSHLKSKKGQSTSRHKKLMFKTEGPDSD
# Outline: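 NCI-H358 cells pre-induced 24 h with 10 ng/ml doxycycline for eGFP-delta133p53alpha, plated dox-free and exposed 24 h at 37C to titrated compounds. Fixed, Hoechst-stained; gated GFP peak intensity by laser scanning cytometry, normalized to DMSO (0%) and 57.5 uM 5-azacytidine (100%).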
# [2] = target: Aldehyde dehydrogenase, mitochondrial (Homo sapiens) (UniProt P05091); experiment: qHTS for Inhibitors of the Aldehyde Dehydrogenase Family (ALDH2) Primary screen (AID 2061308);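 further: plate controls were vehicle for no effect and reference inhibitor for full effect; nearly all actives have a fitted effect of over 55% in size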
# [3] = target: Retinaldehyde dehydrogenase 3 (Homo sapiens) (UniProt P47895); experiment: qHTS for Inhibitors of the Aldehyde Dehydrogenase Family (ALDH1A3) Validation screen (AID 2061312); further: on the % scale 0 is the no-effect control and ±100 the full control effect; nearly all actives have a fitted effect of over 45% in size
# [4] = target: Retinaldehyde dehydrogenase 3 (Homo sapiens) (UniProt P47895); experiment: qHTS for Inhibitors of the Aldehyde Dehydrogenase Family (ALDH1A3) Primary screen (AID 2061315);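 further: plate controls were DMSO vehicle for no effect and reference inhibitor for full effect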
# [5] = BET inhibitor-based combinations targeting novel dependencies in MECOM-rearranged (r) AML: SET-2 cell line (AID 2202231); details: SET-2 AML cells viability, CellTiter-Glo luminescence, 48 h; viability: stronger effect = lower value, concentration not given here; further: nearly all actives have a fitted effect of over 35% in size; further: potency means the concentration at half of the fitted maximal effect;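 on viability: plate controls were DMSO treated cells for no effect and wells without cells for full effect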
# Outline: (§1)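 Cells were plated at 500 per well and exposed to an 11-point dose series of each drug for 48 hr. Viability was measured by CellTiter-Glo luminescence, normalized to DMSO and empty-well controls, and summarized as AUC and per-cell-line Z-AUC.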
# [6] = BET inhibitor-based combinations targeting novel dependencies in MECOM-rearranged (r) AML: OCI-AML3 cell line (AID 2202232); details: Potency: OCI-AML3 viability; further: nearly all actives have a fitted effect of over 35% in size; further: potency means the concentration at half of the fitted maximal effect;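 on viability (% of control): series mostly up to about 46 µM; plate controls were DMSO vehicle wells for no effect and wells without cells for full effect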
# Outline: as §1
# [7] = BET inhibitor-based combinations targeting novel dependencies in MECOM-rearranged (r) AML: UCSD-AML1 cell line (AID 2202235); further: nearly all actives have a fitted effect of over 40% in size; further: potency means the concentration at half of the fitted maximal effect;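 on viability (% of control): series mostly up to about 46 µM; plate controls were DMSO vehicle wells for no effect and blank wells for full effect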
# Outline: (§2)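 Activity is given as area under the curve and as Z-AUC, mean-centred within each cell line. It comes from 11-point dose curves normalized to DMSO and empty wells. CellTiter-Glo luminescence was read after 48 hr drug exposure of 500 cells/well.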
# [8] = BET inhibitor-based combinations targeting novel dependencies in MECOM-rearranged (r) AML: AML-191 cell line (AID 2202236; further: nearly all actives have a fitted effect of over 35% in size; further: potency means the concentration at half of the fitted maximal effect;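 on viability (% of control): plate controls were vehicle wells for no effect and wells without cells for full effect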)
# Outline: as §1
# [9] = BET inhibitor-based combinations targeting novel dependencies in MECOM-rearranged (r) AML: AML-194 cell line (AID 2202237; further: nearly all actives have a fitted effect of over 40% in size; further: potency means the concentration at half of the fitted maximal effect;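 on viability (% of control): plate controls were vehicle wells for no effect and wells without cells for full effect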)
# Outline: as §1
# [10] = BET inhibitor-based combinations targeting novel dependencies in MECOM-rearranged (r) AML: HNT-34 cell line (AID 2202234); further: nearly all actives have a fitted effect of over 35% in size; further: potency means the concentration at half of the fitted maximal effect;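 on viability (% of control): plate controls were vehicle wells for no effect and cell-free wells for full effect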
# Outline: as §2
# [11] = BET inhibitor-based combinations targeting novel dependencies in MECOM-rearranged (r) AML: MV-4-11 cell line (AID 2202233); further: nearly all actives have a fitted effect of over 45% in size; further: potency means the concentration at half of the fitted maximal effect
# Outline: as §2
smiles,measurement,setting,value
Cc1cc(OCc2nnc(SC3CCCC3)n2-c2cccnc2)ccc1-c1ccc(S(C)(=O)=O)cc1,Potency,[1],6.75 µM (active)
same,Potency,[2],inactive
same,Potency,[3],inactive
same,Potency,[4],inactive
same,Potency,[5],6610 nM (active)
same,Potency,[6],3720 nM (active)
same,Potency,[7],5900 nM (active)
same,Potency,[8],8330 nM (active)
same,Potency,[9],7420 nM (active)
CC[C@@]1(O)C(=O)OCc2c1cc1n(c2=O)Cc2cc3cc(O)ccc3nc2-1,Potency,[1],1.51 µM (active) and 19.3 µM (active)
same,Potency,[2],inactive
same,Potency,[3],inactive
same,Potency,[4],inactive
same,Potency,[5],33.2 nM (active)
same,Potency,[6],14.8 nM (active)
same,Potency,[10],7.4 nM (active)
same,Potency,[7],13.2 nM (active)
same,Potency,[8],13.2 nM (active)
same,Potency,[9],20.9 nM (active)
Nc1ncnc2c1c(-c1cnc3[nH]ccc3c1)nn2C1CCCC1,Potency,[1],26.9 µM (active)
same,Potency,[2],inactive
same,Potency,[3],inactive
same,Potency,[4],inactive
same,Potency,[5],3720 nM (active)
same,Potency,[6],4170 nM (active)
same,Potency,[11],1660 nM (active)
same,Potency,[7],372 nM (active)
same,Potency,[8],2950 nM (active)
same,Potency,[9],1860 nM (active)
CC(C)C[C@H](NC(=O)[C@H](Cc1ccccc1)NC(=O)c1cnccn1)B(O)O,Potency,[1],968 nM (active) and 379 nM (active)
same,Potency,[2],inactive
same,Potency,[3],inactive
same,Potency,[4],inactive
same,Potency,[5],16.6 nM (active)
same,Potency,[6],10.5 nM (active)
same,Potency,[11],13.2 nM (active)
same,Potency,[7],18.6 nM (active)
same,Potency,[8],18.6 nM (active)
same,Potency,[9],20.9 nM (active)
CNC(=O)c1cccc(-c2ccc3c(N4CCOC[C@@H]4C)nc(N4CCOC[C@@H]4C)nc3n2)c1,activation,[1],20%
same,Potency,[2],inactive
same,Potency,[3],inactive
same,Potency,[4],inactive
same,Potency,[5],590 nM (active)
same,Potency,[6],263 nM (active)
same,Potency,[11],372 nM (active)
same,Potency,[7],66.1 nM (active)
CCN(CCO)CCCC(C)Nc1ccnc2cc(Cl)ccc12 (configuration not stated),activation,[1],3.35% and 25.7% and 0.955%
same,"activity change, negative = inhibition",[2],2.52% [at 5.59 µM]
same,"activity change, negative = inhibition",[3],6.92% [at 9.14 µM]
same,"activity change, negative = inhibition",[4],5.26% [at 5.59 µM]
same,viability,[5],104%
same,viability (% of control),[6],48.6% [at 5.12 µM]
same,viability (% of control),[7],97.7% [at 5.12 µM]
same,viability (% of control),[8],74.5% [at 5.12 µM]
same,viability (% of control),[9],88% [at 5.12 µM]
CCCCNc1ncc(-c2ccc(CN3CCOCC3)cn2)c(NC2CCC(O)CC2)n1 (configuration not stated),activation,[1],-4.77%
same,Potency,[2],inactive
same,Potency,[3],inactive
same,Potency,[4],inactive
same,viability,[5],114%
same,Potency,[6],1150 nM (active)
same,Potency,[11],144 nM (active)
same,Potency,[7],8110 nM (active)
O=C(NCC(=O)N1CC[C@H](NC2CCC(O)(c3ccc(-c4ncccn4)cn3)CC2)C1)c1cccc(C(F)(F)F)c1 (some centres not stated),activation,[1],5.25%
same,Potency,[2],inactive
same,Potency,[3],inactive
same,Potency,[4],inactive
same,viability,[5],98.1%
same,Potency,[11],10500 nM (active)
same,Potency,[10],inactive
same,Potency,[7],inactive
CC[C@@H](C)Nc1cc(C(=O)NC2CC3CCC(C2)N3c2ccc(C(=O)C3CC3)cn2)c(C)cc1C(N)=O (some centres not stated),activation,[1],-11%
same,Potency,[2],inactive
same,Potency,[3],inactive
same,Potency,[4],inactive
same,Potency,[5],132 nM (active)
same,Potency,[6],166 nM (active)
same,Potency,[11],66.1 nM (active)
same,Potency,[7],263 nM (active)
same,Potency,[8],209 nM (active)
same,Potency,[9],118 nM (active)
Cc1cc(-c2ncc(CC(=O)Nc3ccc(-c4cnccn4)cn3)cc2C)ccn1,activation,[1],-9.46% and -6.68%
same,Potency,[2],inactive
same,Potency,[3],inactive
same,Potency,[4],inactive
same,Potency,[5],11800 nM (active)
same,Potency,[6],8330 nM (active)
same,Potency,[11],8330 nM (active)
same,Potency,[7],26300 nM (active)
same,Potency,[9],inactive
O=C(Nc1ncc(-c2cc(C(F)F)nn2-c2c(Cl)cccc2Cl)s1)C1CC1,activation,[1],7.16%
same,Potency,[2],inactive
same,Potency,[3],inactive
same,Potency,[4],inactive
same,Potency,[5],1050 nM (active)
same,Potency,[11],1050 nM (active)
same,Potency,[10],742 nM (active)
same,Potency,[7],833 nM (active)
same,Potency,[8],934 nM (active)
same,Potency,[9],742 nM (active)
COCCOc1ccc(N2CCN(CCn3ncc4c3nc(N)n3nc(-c5ccco5)nc43)CC2)cc1,activation,[1],6.21%
same,Potency,[2],inactive
same,Potency,[3],inactive
same,Potency,[4],inactive
same,viability,[5],113%
same,Potency,[6],inactive
same,Potency,[10],inactive
same,Potency,[7],inactive
same,Potency,[8],inactive
same,Potency,[9],inactive
COC(=O)N(C)c1c(N)nc(-c2nn(Cc3ccccc3F)c3ncccc23)nc1N,activation,[1],-15.8%
same,Potency,[2],inactive
same,Potency,[3],inactive
same,Potency,[4],inactive
same,viability,[5],119%
same,Potency,[6],inactive
same,Potency,[11],inactive
same,Potency,[8],inactive
same,Potency,[9],inactive
CCCCc1oc2ccc(NS(C)(=O)=O)cc2c1C(=O)c1ccc(OCCCN(CCCC)CCCC)cc1,activation,[1],2.56%
same,Potency,[2],inactive
same,Potency,[3],inactive
same,Potency,[4],inactive
same,Potency,[5],18600 nM (active)
same,Potency,[6],14800 nM (active)
same,Potency,[11],10500 nM (active)
same,Potency,[7],10500 nM (active)
same,Potency,[8],10500 nM (active)
same,Potency,[9],10500 nM (active)
C[C@]12CC[C@H](O)CC1=CCC1C2CC[C@]2(C)C(n3cnc4ccccc43)=CCC12 (some centres not stated),activation,[1],20.1% and 28.6%
same,Potency,[2],inactive
same,Potency,[3],inactive
same,Potency,[4],inactive
same,viability,[5],118%
same,Potency,[6],inactive
same,Potency,[10],inactive
same,Potency,[8],18600 nM (active)
same,Potency,[9],inactive
COc1ccc(-n2nc(C(N)=O)c3c2C(=O)N(c2ccc(N4CCCCC4=O)cc2)CC3)cc1,activation,[1],22.9% and -7.16%
same,Potency,[2],inactive
same,Potency,[3],inactive
same,Potency,[4],inactive
same,viability,[5],101%
same,Potency,[6],inactive
same,Potency,[11],inactive
same,Potency,[9],inactive
